Bioassay records from PubChem BioAssay.
Rows were chosen to be rich in hits. Some 4% of all compounds tested hit in one or more screens of this group.
KKLEB tox: CF airway cell cytotoxicity counter-screen; KKLEB CF airway cells viability, ATPlite luminescence, overnight; hits give low values; cells stimulated with P. aeruginosa culture filtrate; activity change (cytotoxicity), % at 5 µM; 0.36% of 360,000 active;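 active = corrected activity change at or below -50% at 5 µM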
TWEAK-Fn14 inh: TWEAK-Fn14 signaling inhibition; TWEAK-stimulated Fn14 reporter cells, luciferase luminescence, 8 h; inhibition, % at 10 µM; 2% of 360,000 active; in the data active = inhibition above about 50%
Peg3 promoter: Peg3 promoter activity inhibition; inhibition, % at 20 µM; 1.7% of 360,000 active; HeLa PEG-Prom luciferase reporter, luminescence, overnight;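 active = inhibition of at least 50% at 20 µM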
HIF-2a block: blocks HIF-2a reporter activity; 786-0 RCC cells HIF-2a reporter, luciferase luminescence, overnight; AID 624352; inhibition, % at 18.8 µM; 0.72% of 360,000 active;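 active = inhibition of the luminescence signal of 40% or more relative to plate controls, in a single-dose primary screen at 18.75 µM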
TROY signal inh: TROY signaling inhibition; Q293 LMP1-TROYcd NF-kB luciferase reporter, 4 h; AID 1347056; 0.98% of 360,000 active; inhibition, % at 10 µM;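 active = compounds whose plate-normalised and pattern-corrected inhibition of the luciferase reporter signal at the single screening dose is 50% or more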
CF NFkB inh: inhibitors of cystic fibrosis induced NF-kB. 0.86% of 360,000 active. KKLEB NF-kB-GFP reporter, PAF-induced, GFP fluorescence overnight. inhibition, % at 5 µM;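 active = at least 50% inhibition at 5 µM, scaled per plate between neutral and stimulator controls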;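 also: PAF is a Pseudomonas aeruginosa culture filtrate used as stimulus; plate controls were PAF-stimulated DMSO wells for no effect and unstimulated DMSO wells for full effect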
Numbers without * were called inactive; x = no result shown.

SMILES	KKLEB tox	TWEAK-Fn14 inh	Peg3 promoter	HIF-2a block	TROY signal inh	CF NFkB inh
CCOC(=O)C1CCN(C(=O)c2cc3c(ccc4ccccc43)o2)CC1	4	-28	-308	-182	-39	11
COc1ccc(-c2n[nH]c(C)c2-c2ccc(Cl)cc2)c(O)c1OC	-26	55*	72*	15	42	-8
CCC(C)(C)c1ccc2c(c1)C(=O)c1ccccc1C2=O	-13	61*	-254	-181	48	22
CC1(C(=O)NCCCN2CCCC2=O)CCN1CCc1ccccc1 (configuration not stated)	11	6	8	5	-5	-1
C=C1C(=O)OCC2C(C(=O)O)=CC3C(C)C(C)=CC123 (configuration not stated)	-9	7	27	4	-17	37
Cc1ccc(NC(=O)c2noc3c2CCc2ccccc2-3)cc1	-9	-14	-250	-260	-38	4
Cn1ccnc1Sc1ccccc1[N+](=O)[O-]	-6	9	11	12	24	15
C=CCOc1cccc(/C=C2\C(=O)N(Cc3ccc(C)cc3)C(C)=C2C(=O)OC)c1	3	11	42	63*	18	-5
O=C(Nc1nc(-c2ccccn2)cs1)c1ncc(Cl)c(Cl)c1Cl	-5	-57	69*	2	-46	2
O=C(CSc1ncccc1-c1nc2ccccc2[nH]1)N1CCc2ccccc21	-13	67*	-53	-59	62*	-10
Cc1cc(Sc2nc(N)ncc2[N+](=O)[O-])ncn1	-2	32	79*	3	5	38
Cc1ccc2c(Cl)c(Cc3ccccc3)c(=S)[nH]c2n1	0	21	18	7	12	4
C[C@]12C=CC(=O)C=C1CC[C@@H]1[C@@H]2[C@@H](O)C[C@@]2(C)[C@H]1CC[C@]2(O)C(=O)CO	26	-7	7	24	26	73*
CCN1CCN(c2ncnc3scc(-c4ccc(OC)cc4)c23)CC1	0	91*	-2	16	10	5
CCCCCCCOC(=O)C[N+](C)(C)CCOC1CC2CCC1(C)C2(C)C (configuration not stated)	-38	46	99*	-2	63*	47
COC1CC(NC(C)=O)C(OC(=O)c2ccccc2)C(CBr)O1 (configuration not stated)	-6	-4	-13	0	2	6
O=C(Nc1nc2c(s1)CCCC2)c1ccc(N2C(=O)CCC2=O)cc1	-8	-12	-68	-172	-31	12
CC(c1ccccc1)N1CC(C(=O)N2CCCC(C(N)=O)C2)CC1=O (configuration not stated)	-9	1	-5	-5	-3	16
CN(C)C(CNC(=O)CCNC(=O)c1ccc(Cl)cc1)c1ccco1 (configuration not stated)	13	-6	-10	8	-9	-9
O=[N+]([O-])c1cc(S(=O)(=O)Nc2cccc(C(F)(F)F)c2)ccc1-n1nnc2ccccc21	-2	14	38	9	58*	23
CCOc1ccc(C(c2c(NC(=O)c3ccco3)sc(C)c2C)N2CCOCC2)cc1 (configuration not stated)	8	66*	-8	-33	12	4
COc1ccc(NS(=O)(=O)c2cc(NC(=O)c3nn(C)c(=O)c4ccccc34)ccc2OC)cc1	-8	53*	22	10	-9	-42
COc1cc(-c2csc(N3CCOCC3)n2)cc(OC)c1OC	-3	-7	-9	-1	-15	6
Cc1ccc(C(C)C)cc1NC(=O)Nc1ccc([N+](=O)[O-])cc1	-47	69*	47	-31	59*	45
Cc1ccc(S(=O)(=O)N2CCCCC2)c2nsnc12	-2	27	0	16	6	3
SMILES	KKLEB tox	TWEAK-Fn14 inh	Peg3 promoter	HIF-2a block	TROY signal inh	CF NFkB inh
COc1ccc(Nc2nc3cc(C)ccc3cc2C#N)c(OC)c1	-33	-5	15	12	-3	21
CC(c1nc2ccccc2[nH]1)N(C(=O)Cc1csc2ccccc12)c1cccnc1 (configuration not stated)	1	17	14	21	-3	-10
c1ccc2c(NCCc3c[nH]c4ccccc34)c3ccccc3nc2c1	-30	-8	99*	44*	-47	-124
CNS(=O)(=O)c1cccc(C(=O)OCC(=O)c2cc(C)n(CC3CCCO3)c2C)c1 (configuration not stated)	-31	37	-126	-140	47	21
Cc1ccc(C)c(S(=O)(=O)Nc2ccc(O)c3ccccc23)c1	-53*	85*	13	-10	42	86*
CC(C)CCN1C(Nc2ccccc2)=NC[C@@H]1C	-1	-13	-14	14	0	8
CC(C)=C1C2CCC1C1C(=O)N(NC(=O)COc3ccc(C(C)(C)C)cc3)C(=O)C21 (configuration not stated)	-3	-19	55*	13	-6	7
Cc1cccc(NC(=O)CNC(=O)c2cccs2)n1	-12	1	-12	-9	-22	24
CN1CCN(c2ccc(NC(=O)CSc3ccccc3)cc2F)CC1	-2	53*	-239	-76	37	-2
Cc1cc(C)cc(S(=O)(=O)c2cn(C)c3cc(N4CCN(C)CC4)c(F)cc3c2=O)c1	-7	-8	100*	1	5	6
CCCCC[C@@H](C)N1C[C@H](COCc2ccccc2)Oc2cc(N3CCC[C@H]3C(N)=O)ccc2S1(=O)=O	x	10	x	5	-3	x
Cc1ccc(C)c(C(=O)CCC(=O)Nc2ccc(N3CCN(C)CC3)cc2C)c1	-9	-24	0	-24	-7	0
CCCc1cc(C(=O)Nc2ccc(C(=O)c3ccc(F)cc3)cc2)n(C)n1	-13	50*	21	-17	59*	20
Cc1cc(C(F)(F)F)c(C#N)c(SCC(=O)Nc2nc3ccccc3s2)n1	-40	89*	-77	-35	85*	-6
CCCSc1nc2c(c(=O)[nH]c(=O)n2C)n1Cc1ccc(C)cc1	-5	-18	55*	12	9	-14
COC(=O)CCN1CCc2cc(N=Nc3ccc([N+](=O)[O-])cc3)ccc21	-36	30	-192	-155	53*	43
c1ccc(CN2CCN(c3ncnc4c3[nH]c3ccccc34)CC2)cc1	-1	97*	56*	24	67*	-2
CCOC(=O)Cn1cc(C#N)c2ccccc21	-14	15	3	11	-1	17
Cc1ccc2nc(-c3ccccn3)[nH]c2c1	1	80*	-8	16	37	3
NC(=O)c1ccc(NC(=O)COC(=O)C2CCN(S(=O)(=O)c3cccs3)CC2)cc1	1	-22	-13	6	-23	0
C=CCc1cccc(/C=N/NC(=O)CNc2cccc3ccccc23)c1O	-7	69*	27	0	46	4
COc1cccc(/C=N/Nc2nc(Nc3ccccc3)nc(-n3nc(C)cc3C)n2)c1O	-12	35	32	-94	-44	-20
CCN1C(=O)[C@H]2[C@@H](c3ccc(-c4ccccc4)cc3)N3CCC[C@@]3(C(=O)OC)[C@H]2C1=O	9	-17	-31	-126	-60	-1
CSc1ccc(/C=N/NC(=O)c2sccc2C)cc1	-3	55*	-181	-138	-41	-5
